Our source for the enrichment ratio values is a collection of fitness landscapes (doi:10.1126/science.1257360).

In all, about 140,000 sequences were measured (“enrichment ratio after two sorts for PhoP signalling”: median about 0, highest 2% from about 11 on). Only a selection was taken, and the highest values are over-represented in it overall.

B1: PhoQ; a variant is named by its letters at X, in order, P23837 (parent)
chain: MKKLLRLFFPLSLRVRFLLATAAVVLVLSLAYGMVALIGYSVSFDKTTFRLLRGESNLFYTLAKWENNKLHVELPENIDKQSPTMTLIYDENGQLLWAQRDVPWLMKMIQPDWLKSNGFHEIEADVNDTSLLLSGDHSIQQQLQEVREDDDDAEMTHSVAVNVYPATSRMPKLTIVVVDTIPVELKSSYMVWSWFIYVLSANLLLVIPLLWVAAWWSLRPIEALAKEVRELEEHNRELLNPATTRELTSLVRNLNRLLKSERERYDKYRTTLTDLTHSLKTPLXXLQXXLRSLRSEKMSVSDAEPVMLEQISRISQQIGYYLHRASMRGGTLLSRELHPVAPLLDNLTSALNKVYQRKGVNISLDISPEISFVGEQNDFVEVMGNVLDNACKYCLEFVEISARQTDEHLYIVVEDDGPGIPLSKREVIFDRGQRVDTLRPGQGVGLAVAREITEQYEGKIVAGESMLGGARMEVIFGRQHSAPKDE

The test covers variants of B1. The test can be described thus: enrichment ratio after two sorts for PhoP signalling (ratio (wild type AVST 3.29)); higher = more functional. The note with it: with PhoP (E. coli).
As to TDCH, the enrichment ratio was 11.9. As to FDCH, the enrichment ratio was not above 0.25.

With TDMH, the enrichment ratio is 18.2.

With LTCH, the enrichment ratio is not above 0.25. On to FDMH, for which the enrichment ratio is not above 0.25. Regarding LTMH, the enrichment ratio is 2.1. In the case of EPTI it was not above 0.25; in that of MAHQ, not above 0.25. On to EKMC, for which the enrichment ratio is not above 0.25. With SNGP the figure was not above 0.25; with QGGH, not above 0.25; with QEGH, 24.6. On to SNGH, for which the enrichment ratio amounted to 23.3. As to QRGH, the enrichment ratio was not above 0.25. For YTGH, the enrichment ratio is not above 0.25. SNTH: the enrichment ratio was determined as 7.23.

As for SRGH, the enrichment ratio is not above 0.25. On to STGH, for which the enrichment ratio came out at 17.1. Consider QITH, for which the enrichment ratio was not above 0.25. Consider QIGH, for which the enrichment ratio worked out at 14. QIYH: the enrichment ratio is not above 0.25.

On to YAAS, for which the enrichment ratio is not above 0.25. In the case of QNYF, the enrichment ratio was not above 0.25. On to GMNL, for which the enrichment ratio was not above 0.25. For the variant SKVD, the enrichment ratio is not above 0.25.

Turning to LATP, the enrichment ratio was not above 0.25.

As to DRAC, the enrichment ratio is not above 0.25.

With VPLT, the enrichment ratio is not above 0.25.

Take GGVS: the enrichment ratio was not above 0.25. Regarding FTAL, the enrichment ratio is 0.293.

Regarding QVTH, the enrichment ratio is not above 0.25. In the case of QVGP, the enrichment ratio was not above 0.25. With QVGH the figure was 15.9. As to LRMM, the enrichment ratio is not above 0.25. As for LEEG, the enrichment ratio was not above 0.25. Turning to LEWI, the enrichment ratio was determined as 2.42. On to LEMK, for which the enrichment ratio was not above 0.25. With LEMV the figure was 12.9. Take LEMM: the enrichment ratio is 11.3. With LEGM, the enrichment ratio is not above 0.25. Regarding LEMS, the enrichment ratio worked out at 8.78. For LEMG, the enrichment ratio came to 11.8. LEIV: the enrichment ratio was not above 0.25.

As for LEGG, the enrichment ratio was not above 0.25. With LEWV the figure was 11.9; with FPFR, not above 0.25.

FVFS: the enrichment ratio was not above 0.25. As to GEKH, the enrichment ratio was not above 0.25.

Consider QGKV, for which the enrichment ratio was not above 0.25. SSGP: the enrichment ratio is not above 0.25.

In the case of EPLM, the enrichment ratio is not above 0.25.

For ALDK, the enrichment ratio was not above 0.25.

For EQNV, the enrichment ratio is not above 0.25. In the case of IQAH it was not above 0.25. With TQAH the figure was 13.3. Take TQLC: the enrichment ratio turned out to be 13.1. Regarding NQAH, the enrichment ratio is not above 0.25. Turning to NQLC, the enrichment ratio was not above 0.25. TQNV: the enrichment ratio was 14.2. Regarding WQLC, the enrichment ratio was not above 0.25. In the case of IQNV it was not above 0.25; in that of TQWT, 0.56. TQQT: the enrichment ratio was 6.08. As to TQAT, the enrichment ratio was found to be 12.7.

As to MGKS, the enrichment ratio is not above 0.25. Consider INSM, for which the enrichment ratio was 0.298.

Turning to IPGV, the enrichment ratio is not above 0.25. As to PQPN, the enrichment ratio is not above 0.25. In the case of FQNC it was not above 0.25; in that of NNRL, not above 0.25.

For the variant EKQI, the enrichment ratio was not above 0.25. RWFN: the enrichment ratio is not above 0.25.

Turning to NWQL, the enrichment ratio is not above 0.25. VDAW: the enrichment ratio is not above 0.25. As for RNYN, the enrichment ratio is not above 0.25. Turning to FRWR, the enrichment ratio is not above 0.25. For the variant WYYY, the enrichment ratio is not above 0.25. In the case of TQLQ it was 5.05.

For TQAA, the enrichment ratio was 3.31. In the case of TQNY, the enrichment ratio came to 6.18. In the case of TQNS it was 12.8.

With TQNW, the enrichment ratio is not above 0.25. In the case of TQET it was not above 0.25; in that of TQNI, not above 0.25; in that of TQAD, 11.6. With LAAD the figure was not above 0.25. In the case of TQRA, the enrichment ratio is not above 0.25. Regarding TQLS, the enrichment ratio was found to be 17.6. On to TQNT, for which the enrichment ratio is 15.4. With PAWD the figure was not above 0.25. SEAL: the enrichment ratio was found to be 7.85. For GSHA, the enrichment ratio is not above 0.25. For the variant AKYV, the enrichment ratio was not above 0.25. Regarding FLDC, the enrichment ratio is not above 0.25. On to ANKM, for which the enrichment ratio is not above 0.25.

With TAGV, the enrichment ratio is 5.24. With ICLI the figure was 5.89; with FVAK, not above 0.25; with FELQ, 8.46. For the variant IHIG, the enrichment ratio is not above 0.25.

As for TQMT, the enrichment ratio came to 14.6.

For the variant EQMT, the enrichment ratio is not above 0.25.

Regarding TQNH, the enrichment ratio is 16.3. On to TQLT, for which the enrichment ratio was 18.8.

In the case of TQKH, the enrichment ratio was not above 0.25. TQRH: the enrichment ratio is not above 0.25. Turning to TQLA, the enrichment ratio came to 4.57.

In the case of TQLK, the enrichment ratio was 4.42. In the case of FQMT it was not above 0.25; in that of NNDT, not above 0.25; in that of FCNF, not above 0.25. MPFQ: the enrichment ratio was not above 0.25.

As for RPVE, the enrichment ratio was not above 0.25. With VATR the figure was not above 0.25; with FKHE, not above 0.25. For YRPV, the enrichment ratio was not above 0.25. As for VMPF, the enrichment ratio is not above 0.25.

On to AQGT, for which the enrichment ratio was 3.18. Turning to NVAL, the enrichment ratio is not above 0.25. VRAL: the enrichment ratio is not above 0.25. Regarding AQAL, the enrichment ratio is 18.4. Consider AKAL, for which the enrichment ratio is 11.1.

In the case of TSAL, the enrichment ratio stood at 13.

Regarding MVAL, the enrichment ratio was 11.3.

Turning to GVAL, the enrichment ratio stood at 1.02. For AHAL, the enrichment ratio is not above 0.25.

Turning to FSAL, the enrichment ratio turned out to be 0.667. In the case of KSAL, the enrichment ratio is not above 0.25. With ASAL the figure was 11.7.

As to GNDN, the enrichment ratio was 0.537. In the case of LWNG it was not above 0.25. In the case of QKPR it was not above 0.25.

NSMN: the enrichment ratio is not above 0.25. Consider RATG, for which the enrichment ratio was not above 0.25. As to MMAL, the enrichment ratio turned out to be 13.5.

With MCAL, the enrichment ratio was found to be 13.5. Consider NMAL, for which the enrichment ratio was not above 0.25. Take MKAL: the enrichment ratio was 4.45. As for FCAL, the enrichment ratio was not above 0.25.

Turning to TMAL, the enrichment ratio is 14. Turning to KCAL, the enrichment ratio is not above 0.25.

In the case of KMAL, the enrichment ratio is not above 0.25.

Consider AMAL, for which the enrichment ratio came to 11.3. With DMAL the figure was not above 0.25; with MFAL, not above 0.25; with VLAL, 0.925. Turning to HHKF, the enrichment ratio is not above 0.25. As to ICEL, the enrichment ratio is not above 0.25. For the variant LEWF, the enrichment ratio is not above 0.25.

As to GLPR, the enrichment ratio was not above 0.25. Take NESC: the enrichment ratio was not above 0.25. Turning to NEHC, the enrichment ratio was not above 0.25. On to KSYC, for which the enrichment ratio was not above 0.25.
